Experimental data published in PubChem BioAssay (NCATS).
Values joined by “and” are separate entries in the source; they are usually repeats but may differ in a detail not shown here. Identical values can stand only once. Inconclusive results are not listed. The source holds several records for some structures; these can differ, active in one and inactive in another. Active and inactive are the calls of the source. Calls follow the shape of the dose curve; as a rule, active = well fitted inhibition curve with a large enough effect; inconclusive = small, poorly fitted or top-dose-only effect; inactive = flat fitted curve, though single readings scatter.

How the values were obtained:
P93_24 = assay: qHTS profiling for inhibitors of Plasmodium falciparum proliferation (AID 504749); conditions: P. falciparum in erythrocytes, SYBR Green DNA, 72 h; series mostly up to 28.7 µM
In short: (§1)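 P. falciparum-infected erythrocytes (0.3% parasitemia, 2.5% hematocrit) incubated with compound 72 h at 37 C, 5% CO2. Parasite DNA detected by SYBR Green after lysis, overnight at room temperature; normalised to 0.29 uM artemisinin and DMSO.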

P94_40 = assay: as above; conditions: P. falciparum in erythrocytes, SYBR Green DNA, 72 h; series mostly up to 28.7 µM
In short: as §1

PAD = assay: as above; conditions: P. falciparum in erythrocytes, SYBR Green DNA, 72 h; series mostly up to 28.7 µM
In short: as §1

PC15 = assay: as above; conditions: P. falciparum in erythrocytes, SYBR Green DNA, 72 h; series mostly up to 28.7 µM
In short: as §1

PC26 = assay: as above; conditions: P. falciparum in erythrocytes, SYBR Green DNA, 72 h; series mostly up to 28.7 µM
In short: as §1

PC49 = assay: as above; conditions: P. falciparum in erythrocytes, SYBR Green DNA, 72 h; series mostly up to 28.7 µM
In short: as §1

SC27B = assay: as above; conditions: P. falciparum in erythrocytes, SYBR Green DNA, 72 h; series mostly up to 28.7 µM
In short: as §1

TAB109 = assay: as above; conditions: P. falciparum in erythrocytes, SYBR Green DNA, 72 h; series mostly up to 28.7 µM
In short: as §1

TAB113 = assay: as above; conditions: P. falciparum in erythrocytes, SYBR Green DNA, 72 h; series mostly up to 28.7 µM
In short: as §1

TAB165 = assay: as above; conditions: P. falciparum in erythrocytes, SYBR Green DNA, 72 h; series mostly up to 28.7 µM
In short: as §1

W2 = assay: as above; conditions: P. falciparum in erythrocytes, SYBR Green DNA, 72 h; series mostly up to 28.7 µM
In short: as §1

CRL-7250 = normal cell line; assay: Cytotoxic Profiling of Annotated Libraries Using Quantitative High-Throughput Screening (AID 1296008); conditions: Five cell lines viability, CellTiter-Glo ATP luminescence, 48-72 h; max response: stronger effect = lower value; as to max response: % is scaled to controls: 0 for no effect and ±100 for the full control effect
In short: (§2)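 Cells exposed to compounds for 48 or 72 hr at 37 degrees Celsius. Viability read as ATP-coupled luminescence with CellTiter-Glo after 10 min at room temperature.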

HEK293 = assay: as above; conditions: Five cell lines viability, CellTiter-Glo ATP luminescence, 48-72 h; max response: stronger effect = lower value
In short: as §2

HaCat [1] = assay: as above; conditions: Five cell lines viability, CellTiter-Glo ATP luminescence, 48-72 h; max response: stronger effect = lower value
In short: as §2

NIH3T3 = assay: as above; conditions: Five cell lines viability, CellTiter-Glo ATP luminescence, 48-72 h; max response: stronger effect = lower value
In short: as §2

HACAT [2] = assay: qHTS assay to identify novel small-molecules to repurpose for Merkel cell carcinoma treatment (AID 1296009); conditions: MCC and control cell lines, CellTiter-Glo viability, 72 h; series mostly up to 44.8 µM
In short: (§3)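 Cells were treated for 72 hr at 37 degree celsius with compounds in 8- or 11-point dose response. Viability was read by CellTiter-Glo luminescence, normalized to no-cell (cytotoxicity) and DMSO controls.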

HEK293T = assay: as above; conditions: MCC and control cell lines, CellTiter-Glo viability, 72 h; at 44.8 µM (top of the series) unless noted
In short: as §3

MCC-13 = assay: as above; conditions: MCC and control cell lines, CellTiter-Glo viability, 72 h; series mostly up to 46 µM
In short: as §3

KB-3-1 = assay: Cytotoxic Profiling of Annotated Libraries Using Quantitative High-Throughput Screening (AID 1296008); conditions: Five cell lines viability, CellTiter-Glo ATP luminescence, 48-72 h; max response: stronger effect = lower value; as to max response: % is scaled to controls: 0 for no effect and ±100 for the full control effect
In short: as §2

MCC-26 = assay: qHTS assay to identify novel small-molecules to repurpose for Merkel cell carcinoma treatment (AID 1296009); conditions: MCC and control cell lines, CellTiter-Glo viability, 72 h; series mostly up to 46 µM
In short: as §3
Also: nearly all actives have a fitted effect of over 60% in size.
Potency is read from the fitted curve at half-maximal effect.

COc1ccc2[nH]cc(CCNC(C)=O)c2c1
inactive: Potency (P93_24) | Potency (P94_40) | Potency (PAD) | Potency (PC15) | Potency (PC26) | Potency (PC49) | Potency (SC27B) | Potency (TAB109) | Potency (TAB113) | Potency (TAB165) | Potency (W2) | max response (CRL-7250) -2.01% and -27.6% | max response (HEK293) 0.212% | outcome (HEK293) | max response (HaCat [1]) -2.62% | outcome (HaCat [1]) | max response (NIH3T3) 1.71% | outcome (NIH3T3) | outcome (HACAT [2]) | outcome (HEK293T) | Potency (MCC-13)

Nc1nc2c(ncn2COC(CO)CO)c(=O)[nH]1
active: Potency (HEK293) 0.132 µM
inactive: Potency (P93_24) | Potency (P94_40) | Potency (PAD) | Potency (PC15) | Potency (PC26) | Potency (PC49) | Potency (SC27B) | Potency (TAB109) | Potency (TAB113) | Potency (TAB165) | Potency (W2) | max response (CRL-7250) 1.91% | max response (HEK293) -8.08% | max response (HaCat [1]) -15.7% | max response (KB-3-1) 5.82% | max response (NIH3T3) -3.13% | Potency (MCC-26)
inactive and 20.9 µM (active): Potency (MCC-13)

Cc1cnc(C(=O)NCCc2ccc(S(=O)(=O)NC(=O)NC3CCCCC3)cc2)cn1
inactive: Potency (P93_24) | Potency (P94_40) | Potency (PAD) | Potency (PC15) | Potency (PC26) | Potency (PC49) | Potency (SC27B) | Potency (TAB109) | Potency (TAB113) | Potency (TAB165) | Potency (W2) | max response (CRL-7250) 0.493% | outcome (CRL-7250) | max response (HEK293) -14.8% | max response (HaCat [1]) 0.0058% | outcome (HaCat [1]) | max response (KB-3-1) -28.8% and 2.82% | max response (NIH3T3) 4.64% and -13.5% | outcome (HACAT [2]) | Potency (MCC-13)

Cc1cc(C(C)(C)C)c(O)c(C)c1CC1=NCCN1
active: Potency (HEK293) 9.35 µM
inactive: Potency (P93_24) | Potency (P94_40) | Potency (PAD) | Potency (PC15) | Potency (PC26) | Potency (PC49) | Potency (SC27B) | Potency (TAB109) | Potency (TAB113) | Potency (TAB165) | Potency (W2) | max response (CRL-7250) 4.59% and 1.76% | outcome (CRL-7250) | max response (HEK293) -3.25% | max response (HaCat [1]) -9.17% and -0.1% | outcome (HaCat [1]) | max response (NIH3T3) 3.71% | outcome (NIH3T3) | outcome (HACAT [2]) | Potency (MCC-13) | Potency (MCC-26)

NC(=O)NO
inactive: Potency (P93_24) | Potency (P94_40) | Potency (PAD) | Potency (PC15) | Potency (PC26) | Potency (PC49) | Potency (SC27B) | Potency (TAB109) | Potency (TAB113) | Potency (TAB165) | Potency (W2) | max response (HEK293) 4.27% | max response (HaCat [1]) -18.6% | max response (KB-3-1) 2.92% | max response (NIH3T3) 2.15%
active: Potency (CRL-7250) 13.2 µM | Potency (HEK293) 0.0526 µM | Potency (KB-3-1) 6.62 µM | Potency (NIH3T3) 18.7 µM
inactive and 2.96 µM (active): Potency (MCC-13)

Cc1ccc(-c2cc(C(F)(F)F)nn2-c2ccc(S(N)(=O)=O)cc2)cc1
inactive: Potency (PC49) | max response (CRL-7250) -3.61% | outcome (CRL-7250) | max response (HEK293) -17.2% | max response (HaCat [1]) 4.57% and -3.85% | outcome (HaCat [1]) | max response (NIH3T3) 4.24% | outcome (HACAT [2]) | Potency (MCC-13) | Potency (MCC-26)
active: Potency (PC26) 9.53 µM | Potency (W2) 6.75 µM

N[C@@H](Cc1c[nH]c2ccc(O)cc12)C(=O)O
inactive: Potency (P93_24) | Potency (P94_40) | Potency (PAD) | Potency (PC15) | Potency (PC26) | Potency (PC49) | Potency (SC27B) | Potency (TAB109) | Potency (TAB113) | Potency (TAB165) | Potency (W2) | max response (CRL-7250) -11.6% | outcome (CRL-7250) | max response (HEK293) 2.68% | outcome (HEK293) | outcome (HaCat [1]) | max response (NIH3T3) -0.603% and 4.53% | outcome (HACAT [2]) | outcome (HEK293T) | Potency (MCC-13)

NCCc1cnc[nH]1
inactive: Potency (P93_24) | Potency (P94_40) | Potency (PC15) | Potency (PC26) | Potency (SC27B) | Potency (TAB109) | Potency (TAB113) | Potency (TAB165) | Potency (W2) | outcome (CRL-7250) | max response (HEK293) 4.08% | outcome (HEK293) | max response (HaCat [1]) -11% and 1.72% | max response (NIH3T3) -6.9% | outcome (NIH3T3) | outcome (HEK293T) | Potency (MCC-13)

COc1ccc(C2CNC(=O)C2)cc1OC1CCCC1 (configuration not stated)
inactive: max response (CRL-7250) -1.68% | outcome (CRL-7250) | max response (HEK293) 0.111% | outcome (HEK293) | max response (HaCat [1]) -13.7% | outcome (HaCat [1]) | max response (KB-3-1) 0.0275% and -1.99% | max response (NIH3T3) -5.87% | outcome (NIH3T3) | outcome (HACAT [2]) | outcome (HEK293T) | Potency (MCC-13) | Potency (MCC-26)

Cn1ccc2cc3c(cc21)CCN3C(=O)Nc1cccnc1
inactive: max response (CRL-7250) -6.32% | outcome (CRL-7250) | max response (HEK293) -20.9% | outcome (HEK293) | max response (HaCat [1]) -2.9% | max response (NIH3T3) 0.531% | outcome (NIH3T3) | outcome (HEK293T) | Potency (MCC-13)
active: Potency (PC26) 13.5 µM

CN(C)c1nc(N(C)C)nc(N(C)C)n1
inactive: Potency (P93_24) | Potency (P94_40) | Potency (PAD) | Potency (PC15) | Potency (PC26) | Potency (PC49) | Potency (SC27B) | Potency (TAB109) | Potency (TAB113) | Potency (TAB165) | Potency (W2) | max response (CRL-7250) -4.79% | outcome (CRL-7250) | max response (HEK293) -4.81% and -7.03% | max response (HaCat [1]) -7.57% and -4.4% | max response (KB-3-1) 0.844% and 0.45% | max response (NIH3T3) 1.4% and 1.9% | Potency (MCC-13)
